This note sets out measurements from PubChem BioAssay (NCI).

The panel holds about 83,000 compounds, 20% with a hit somewhere; the sample as a whole holds those more often.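 Activity criterion: percent growth below 10, measured after cells in 96-well plates were exposed to a single compound concentration for 48 hours.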 A number with no mark means an inactive call. Activity calls are given as the source filed them.

Some test systems named below: RPMI-8226 leukemia; OVCAR-8 ovarian; OVCAR-5 ovarian; OVCAR-4 ovarian; OVCAR-3 ovarian; HS 578T breast; NCI/ADR-RES ovarian; T-47D breast; BT-549 breast; MDA-MB-435 melanoma; MCF7 breast; HCT-116 colon; HCC-2998 colon; KM12 colon; SK-OV-3 ovarian; IGROV1 ovarian; SW-620 colon.
Assay in all cases: NCI-60 one-dose screen, 48 h (100 = growth as untreated, 0 = no growth, -100 = all killed)
Common to all, as to conditions: 10 µM

On to `NC(=O)CC1(c2ccccc2)CCCCC1`, for which the growth was 99.1% in the experiment on RPMI-8226 leukemia; 107% in the experiment with OVCAR-8 ovarian; 111% in the experiment on OVCAR-5 ovarian; 103% with OVCAR-4 ovarian; 103% with OVCAR-3 ovarian; 115% in the experiment on HS 578T breast. Further, the growth with NCI/ADR-RES ovarian was 107%; with T-47D breast, 97.5%; in the experiment with BT-549 breast it was 102%; in the experiment on MDA-MB-435 melanoma it was 109%; with MCF7 breast it was 96.4%; in the experiment on HCT-116 colon, 95.6%. For the same compound, the growth is 102% in the experiment with HCC-2998 colon and 101% with KM12 colon.
Turning to `CN1CCC2(CC1)NC(=O)c1c(c3ccc(Cl)c(Cl)c3n1C)C2C#N` (stereo not given), the growth in the experiment with RPMI-8226 leukemia is 80.4%; in the experiment on OVCAR-8 ovarian, 80.8%; with OVCAR-5 ovarian it was 67.7%; in the experiment with SK-OV-3 ovarian, 86.1%; with IGROV1 ovarian it was 73.4%; in the experiment on OVCAR-3 ovarian, 76%. Further, the growth in the experiment with HS 578T breast is 71.1%; in the experiment on NCI/ADR-RES ovarian it was 82.4%; in the experiment on T-47D breast, 81.3%; in the experiment with BT-549 breast it was 84.9%; with MDA-MB-435 melanoma it was 49.2%; with SW-620 colon, 83.9%. In addition, the growth in the experiment on MCF7 breast is 28.5%; in the experiment with HCT-116 colon it was 43%; in the experiment on HCC-2998 colon it was -1.84% (active); in the experiment with KM12 colon it was 106%.
As for `CN(C)C=Nc1cc(Cl)ccc1Cl`, the growth was 98.9% in the experiment with RPMI-8226 leukemia; 114% with OVCAR-8 ovarian; 104% with OVCAR-5 ovarian; 99.9% in the experiment on OVCAR-4 ovarian; 118% in the experiment with IGROV1 ovarian; 113% in the experiment on OVCAR-3 ovarian. The growth with HS 578T breast was 117%; with NCI/ADR-RES ovarian, 107%; in the experiment with T-47D breast, 108%; with BT-549 breast, 112%; in the experiment with MDA-MB-435 melanoma, 97.9%; with SW-620 colon, 103%. Besides, the growth is 101% in the experiment with MCF7 breast, 104% with HCT-116 colon, 108% in the experiment with HCC-2998 colon and 110% with KM12 colon.
Regarding `CCCCCCCCCCCCC1C/C=C\CCCC(=O)O1` (stereo not given), the growth in the experiment with RPMI-8226 leukemia was 89.7%; with OVCAR-8 ovarian, 104%; in the experiment with OVCAR-5 ovarian, 101%; in the experiment with SK-OV-3 ovarian, 95.5%; in the experiment with IGROV1 ovarian it was 110%; in the experiment on OVCAR-3 ovarian it was 107%. Also, the growth is 113% in the experiment with HS 578T breast; 119% in the experiment with NCI/ADR-RES ovarian; 91.2% with T-47D breast; 127% in the experiment on BT-549 breast; 105% with MDA-MB-435 melanoma; 104% with SW-620 colon. The growth in the experiment on MCF7 breast was 91.7%; in the experiment on HCT-116 colon, 105%; with HCC-2998 colon, 129%; in the experiment on KM12 colon it was 112%.
For `COc1cc(/C=N/NC(=O)c2ccccc2Nc2ccnc(C(F)(F)F)c2)ccc1O`, the growth in the experiment on RPMI-8226 leukemia was 90.8%; in the experiment with OVCAR-8 ovarian, 101%; in the experiment on OVCAR-5 ovarian, 116%; with SK-OV-3 ovarian, 98.9%; in the experiment on IGROV1 ovarian it was 123%; with OVCAR-3 ovarian, 109%. The growth with HS 578T breast is 97.4%; with NCI/ADR-RES ovarian, 143%; in the experiment with T-47D breast, 116%; in the experiment on BT-549 breast, 116%; in the experiment on MDA-MB-435 melanoma, 106%; in the experiment with SW-620 colon, 104%. Further, the growth was 86.8% in the experiment on MCF7 breast, 102% with HCT-116 colon, 123% with HCC-2998 colon and 114% in the experiment with KM12 colon.
With `CCCN(CCC)CCC(O)c1cc2c(c3ccccc13)CCCC2` (stereo not given), the growth is 86.1% in the experiment with RPMI-8226 leukemia; 102% in the experiment on OVCAR-8 ovarian; 84.9% in the experiment with OVCAR-5 ovarian; 103% in the experiment on OVCAR-4 ovarian; 77.8% with IGROV1 ovarian; 88% in the experiment on HS 578T breast. For the same compound, the growth with NCI/ADR-RES ovarian was 83.3%; in the experiment on T-47D breast, 68.9%; in the experiment with BT-549 breast it was 92.5%; with MDA-MB-435 melanoma it was 97.7%; in the experiment with SW-620 colon, 94.1%; with MCF7 breast it was 82.4%. Moreover, the growth in the experiment with HCT-116 colon was 70.3%; in the experiment on HCC-2998 colon it was 87.6%; in the experiment with KM12 colon, 101%.
For `O=c1[nH]c(-c2ccc(Cl)cc2)nc2sc3c(c12)CCCC3`, the growth with RPMI-8226 leukemia was 96.7%; in the experiment with OVCAR-8 ovarian, 68%; with OVCAR-5 ovarian, 103%; with OVCAR-4 ovarian it was 86.2%; in the experiment with IGROV1 ovarian it was 82.1%; with OVCAR-3 ovarian, 101%. Moreover, the growth is 104% with HS 578T breast; 81.8% with NCI/ADR-RES ovarian; 64.4% with T-47D breast; 92.3% with BT-549 breast; 93.2% with MDA-MB-435 melanoma; 58.8% with SW-620 colon. In addition, the growth was 36% in the experiment on MCF7 breast, 60.9% in the experiment on HCT-116 colon, 109% in the experiment on HCC-2998 colon and 97.6% in the experiment on KM12 colon.
Consider `Cc1nc2c(c(=O)[nH]1)OCN(Cc1ccccc1)C2`, for which the growth is 101% in the experiment on RPMI-8226 leukemia; 99.1% in the experiment on OVCAR-8 ovarian; 109% in the experiment with OVCAR-5 ovarian; 96.1% in the experiment with OVCAR-4 ovarian; 100% in the experiment on IGROV1 ovarian; 103% in the experiment on OVCAR-3 ovarian. Besides, the growth is 109% in the experiment on HS 578T breast; 107% in the experiment with NCI/ADR-RES ovarian; 97.8% in the experiment with T-47D breast; 102% with BT-549 breast; 112% with MDA-MB-435 melanoma; 102% in the experiment with SW-620 colon. Further, the growth in the experiment with MCF7 breast is 102%; with HCT-116 colon, 100%; in the experiment on HCC-2998 colon, 104%; with KM12 colon it was 104%.
On to `O=C(O)C(SC(C(=O)O)c1ccccc1)c1ccccc1` (stereo not given), for which the growth in the experiment with RPMI-8226 leukemia is 102%; in the experiment with OVCAR-8 ovarian, 110%; in the experiment with OVCAR-5 ovarian it was 106%; in the experiment on OVCAR-4 ovarian, 102%; in the experiment on IGROV1 ovarian, 115%; in the experiment on OVCAR-3 ovarian it was 114%. The growth in the experiment with HS 578T breast was 113%; in the experiment on NCI/ADR-RES ovarian, 106%; with BT-549 breast it was 101%; in the experiment with MDA-MB-435 melanoma, 116%; in the experiment with SW-620 colon it was 107%; in the experiment on MCF7 breast, 96.3%. In addition, the growth in the experiment with HCT-116 colon is 106%; in the experiment on HCC-2998 colon it was 103%; with KM12 colon it was 113%.
